This is an account of results in PubChem BioAssay (EPA / NIEHS).

Activity calls are given as the source filed them. Rule for the calls: active = hit-call score of the fitted dose curve at least 0.9, where 1 is the maximum; inactive = score below 0.9.

Chain of Cytochrome P450 3A7 (Homo sapiens) (P24462 whole entry, looked up): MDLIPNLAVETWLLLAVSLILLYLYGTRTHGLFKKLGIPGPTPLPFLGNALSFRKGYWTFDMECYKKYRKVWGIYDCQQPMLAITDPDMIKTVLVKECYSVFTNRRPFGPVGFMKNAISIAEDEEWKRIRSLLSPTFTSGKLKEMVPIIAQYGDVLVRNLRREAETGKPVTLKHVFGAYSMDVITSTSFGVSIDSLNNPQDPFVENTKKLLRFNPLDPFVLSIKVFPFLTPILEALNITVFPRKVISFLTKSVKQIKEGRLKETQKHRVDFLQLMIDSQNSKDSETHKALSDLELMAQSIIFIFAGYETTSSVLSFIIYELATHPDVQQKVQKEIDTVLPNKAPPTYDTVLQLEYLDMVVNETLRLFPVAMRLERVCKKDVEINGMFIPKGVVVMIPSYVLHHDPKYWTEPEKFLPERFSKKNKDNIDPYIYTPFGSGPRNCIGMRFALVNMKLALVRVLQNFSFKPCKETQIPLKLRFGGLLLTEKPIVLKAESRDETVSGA

Read-out in the assay: Cytochrome P450 3A7 (Homo sapiens) (UniProt P24462)
The assay is described as follows: LTEA_HepaRG_CYP3A7: Life Technologies and Expression Analysis (LTEA) Assay for CYP3A7 using HepaRG (AID 2283492). The note with it: mRNA level, 48 h; actives raise or lower the signal. On the procedure:
LTEA_HepaRG is a cell based, multiplexed-readout assay that uses HepaRG, a human liver cell line, with measurements taken at 48 hours after chemical dosing on a 96-well plate.LTEA_HepaRG_CYP3A7 is one of 102 assay component(s) measured in the LTEA HepaRG cell culture assay. It is a marker of NR mediated metabolism/Undifferentiated hepatocyte.Data from the assay component LTEA_HepaRG_CYP3A7 was analyzed into 1 endpoint. This assay endpoint, LTEA_HepaRG_CYP3A7, was analyzed with bidirectional fitting relative to DMSO as the negative control and baseline of activity. Using a type of inducible reporter, measures of mRNA induction for gain or loss-of-signal activity can be used to understand regulation of transcription factor activity. To generalize the intended target to other relatable targets, this assay endpoint is annotated to the cyp intended target family, where the subfamily is xenobiotic metabolism.
A total of 1060 chemcials from the ToxCast library were tested in eight-point concentration-response experiments. Cell culture and cytotoxicity assays were conducted at Thermo Fisher Scientific's Custom Services facility (Madison, WI). A single lot of human HepaRG cells (Thermo Fisher Scientific, Frederick, MD) was used for the cell culture experiments. 96-well format collagen type I coated plates of human HepaRG cells were prepared using established methods. Briefly, cryopreserved HepaRG cells were thawed, plated at a density of approximately 100,000 cells/well in HepaRG Thaw, Plate, and General Purpose media (HPRG770, Thermo Fisher Scientific), and incubated for 48 hours. 0.5% DMSO was selected as vehicle control to balance the requisite need of DMSO in HepaRG cultures to maintain differentiation (for example, baseline metabolism, proportions of hepatocytes vs. cholangiocytes), while enabling further hepatic receptor pathway activation (for example, PXR and CAR) in response to chemical exposure. 48 hours after plating, the culture medium was replaced with HepaRG Serum-Free Incudtion Media. Cells were exposed to each test chemical in duplicate and maintained in CO2 incubators for another 48 hours. Chemical plates were thawed to room temperature and 200x concentrations of treatment groups were prepared. 8-point conentration-reponse curves were made with the highest exposure at 100 uM, followed by half-log dilutions, all in 0.5% DMSO. Each test plate contained variouse controls, induction positive controls (1mM phenobarbital), cytotoxicity positive controls ([…] aflatoxin B1), vehicle controls (0.5% DMSO), and total lysis controls (0.5% DMSO). Cell morphology images were taken using an Essen IncuCyte FLR automated microscope, with six 96-well plates imaged in about 24 minutes. Images were captured and exported and JPEG files. Spent culture media was transfered to black-well plates for the LDH assay, and remaining media was sorted at -80 C for later use. Cells were treated with RLT buffer and frozen until shipped for gene expression analysis. Total RNA was isolated from the cell suspension in 75 uL of Buffer RLT (Qiagen, Germantown, MD 20874) by Quintiles/Expression Analysis (Durham, NC) using a custom isolation procedure. Total RNA from each plate well was transferred to a preamplification plate. Fluidigm's 96.96 Dynamic ArrayTM (Fluidigm, Amsterdam, the Netherlands) technology was used for gene expression analyses by quantitative reverse transcription polymerase chain reaction (qRT-PCR, performed by Quintiles/Expression Analysis, Durham, NC)89. Standard TaqManTM Assays (Applied Biosystems/ThermoFisher Scientific, Foster City, CA) were used to assess the expression of 93 genes selected based on their selectivity and sensitivity to important hepatic receptors known to be modulated by environmental chemicals; importance in human hepatocyte functionality; and hepatotoxicity. […]
`CCCCC=O`: the result was inactive.
Same read-out and setting: next, `CCC(C)c1ccccc1O` (stereo not given): “inactive”.
Still for that read-out and setting: next, `OCC(CO)(CBr)CBr`: “inactive”; `CCCCC(CC)C(=O)O` (stereo not given): “inactive”.
Still for that read-out and setting: in the case of `CN(Cc1cnc2nc(N)nc(N)c2n1)c1ccc(C(=O)N[C@@H](CCC(=O)O)C(=O)O)cc1` it was “inactive”.
The AC50 is the concentration giving half of the maximal activity seen. With `O=C(CCCN1CCC(O)(c2ccc(Cl)cc2)CC1)c1ccc(F)cc1`, the AC50 is 75.8 µM (active).
In the case of `CC(=O)Nc1ccc(O)cc1`, the molecule was classed as inactive.
As for `Cc1[nH]nc2c1N=C(c1ccccc1Cl)c1cc([N+](=O)[O-])ccc1N2`, the concentration at half-maximal activity (AC50) was 2.83 µM (active).
Turning to `CCCCCCCCCCCCCCC`, the half-maximal activity concentration (AC50) was 14.9 µM (active).
For the molecule `O=C1NS(=O)(=O)c2ccccc21`, the molecule was called inactive.
